We go through 10 molecules from ChEMBL document CHEMBL1961873, “Compounds: GSK PKIS; Assays: Nanosyn kinase panel” (2012).

The target of assay [1] is Fibroblast growth factor receptor 4 (Homo sapiens) (UniProt P22455). The conditions noted are these: at 1 µM.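 Also: reported figure is the averaged percent inhibition of FGFR4, from the GSK PKIS kinase screening panel.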
For assay [2], the target named is Tyrosine-protein kinase Fgr (Homo sapiens) (UniProt P09769). Conditions: at 0.1 µM.
Assay [3] has the same target. Conditions: at 1 µM.
The target of assay [4] is Vascular endothelial growth factor receptor 1 (Homo sapiens) (UniProt P17948). The conditions noted are these: at 0.1 µM.
Vascular endothelial growth factor receptor 1 (Homo sapiens), sequence (P17948 whole entry): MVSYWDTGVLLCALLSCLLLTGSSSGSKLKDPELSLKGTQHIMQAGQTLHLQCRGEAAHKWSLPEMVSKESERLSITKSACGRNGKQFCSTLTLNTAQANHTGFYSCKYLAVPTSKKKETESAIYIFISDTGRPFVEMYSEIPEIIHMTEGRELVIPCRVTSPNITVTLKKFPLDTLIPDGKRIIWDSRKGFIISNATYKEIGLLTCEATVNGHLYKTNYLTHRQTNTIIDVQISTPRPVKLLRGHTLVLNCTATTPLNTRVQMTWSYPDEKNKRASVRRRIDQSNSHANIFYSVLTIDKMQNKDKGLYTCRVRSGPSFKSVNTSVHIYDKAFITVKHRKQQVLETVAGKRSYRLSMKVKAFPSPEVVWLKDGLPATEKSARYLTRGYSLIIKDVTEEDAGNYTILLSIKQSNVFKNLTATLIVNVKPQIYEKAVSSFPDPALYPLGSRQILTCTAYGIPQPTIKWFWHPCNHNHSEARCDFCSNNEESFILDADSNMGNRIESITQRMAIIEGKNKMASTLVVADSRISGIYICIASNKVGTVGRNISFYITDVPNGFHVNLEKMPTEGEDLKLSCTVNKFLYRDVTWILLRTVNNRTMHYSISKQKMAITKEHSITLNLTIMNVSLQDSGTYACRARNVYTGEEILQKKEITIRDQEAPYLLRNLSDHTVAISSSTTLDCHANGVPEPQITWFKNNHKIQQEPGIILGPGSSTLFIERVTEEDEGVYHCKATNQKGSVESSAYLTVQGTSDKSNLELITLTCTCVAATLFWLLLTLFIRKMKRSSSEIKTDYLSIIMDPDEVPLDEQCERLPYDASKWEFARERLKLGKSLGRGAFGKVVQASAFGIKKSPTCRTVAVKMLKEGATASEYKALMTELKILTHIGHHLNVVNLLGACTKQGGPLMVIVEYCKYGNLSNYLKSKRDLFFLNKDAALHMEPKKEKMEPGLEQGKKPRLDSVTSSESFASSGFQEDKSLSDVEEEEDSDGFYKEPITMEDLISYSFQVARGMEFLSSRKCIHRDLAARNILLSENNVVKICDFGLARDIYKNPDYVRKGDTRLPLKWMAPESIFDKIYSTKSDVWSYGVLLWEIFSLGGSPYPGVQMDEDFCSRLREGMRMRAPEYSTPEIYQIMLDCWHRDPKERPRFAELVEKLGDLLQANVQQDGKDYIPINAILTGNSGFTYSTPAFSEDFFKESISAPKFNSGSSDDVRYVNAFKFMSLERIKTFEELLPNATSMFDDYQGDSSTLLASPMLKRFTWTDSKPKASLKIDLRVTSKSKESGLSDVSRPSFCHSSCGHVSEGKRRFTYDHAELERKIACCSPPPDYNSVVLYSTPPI
For assay [5] the target is unchanged. The conditions noted are these: at 1 µM.
Assay [6] has as its target Receptor-type tyrosine-protein kinase FLT3 (Homo sapiens) (UniProt P36888). The conditions noted are these: at 0.1 µM.
For assay [7] the target is unchanged. The conditions noted are these: at 1 µM.
Assay [8] deals with T1, Receptor-type tyrosine-protein kinase FLT3 (Homo sapiens), P36888 [D835Y].
T1 sequence (whole entry): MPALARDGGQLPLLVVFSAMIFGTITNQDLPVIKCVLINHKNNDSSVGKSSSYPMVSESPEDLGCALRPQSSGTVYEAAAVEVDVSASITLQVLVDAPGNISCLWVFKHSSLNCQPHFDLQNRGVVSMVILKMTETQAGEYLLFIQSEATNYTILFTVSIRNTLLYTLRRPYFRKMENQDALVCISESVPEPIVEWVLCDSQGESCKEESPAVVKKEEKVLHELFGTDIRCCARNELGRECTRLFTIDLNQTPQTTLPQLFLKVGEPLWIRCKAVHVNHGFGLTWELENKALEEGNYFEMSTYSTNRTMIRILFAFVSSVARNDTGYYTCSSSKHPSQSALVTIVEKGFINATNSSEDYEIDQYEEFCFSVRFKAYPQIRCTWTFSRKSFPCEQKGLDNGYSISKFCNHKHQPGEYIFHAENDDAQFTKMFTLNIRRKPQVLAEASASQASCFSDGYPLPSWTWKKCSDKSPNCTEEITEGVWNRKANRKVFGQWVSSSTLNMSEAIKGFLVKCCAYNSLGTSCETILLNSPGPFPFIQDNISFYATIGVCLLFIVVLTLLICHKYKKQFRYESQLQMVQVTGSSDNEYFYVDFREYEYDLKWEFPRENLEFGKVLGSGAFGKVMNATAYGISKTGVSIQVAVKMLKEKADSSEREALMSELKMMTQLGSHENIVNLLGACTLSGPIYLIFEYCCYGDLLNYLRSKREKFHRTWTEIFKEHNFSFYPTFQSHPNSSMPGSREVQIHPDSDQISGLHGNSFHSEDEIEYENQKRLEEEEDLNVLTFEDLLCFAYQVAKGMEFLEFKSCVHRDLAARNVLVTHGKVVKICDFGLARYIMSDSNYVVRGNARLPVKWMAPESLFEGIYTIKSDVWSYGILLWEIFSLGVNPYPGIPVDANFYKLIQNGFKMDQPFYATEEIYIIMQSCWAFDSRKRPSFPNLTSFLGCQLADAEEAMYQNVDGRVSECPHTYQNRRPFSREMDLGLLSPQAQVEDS
Conditions: at 0.1 µM.

For assay [9], the target named is Non-receptor tyrosine-protein kinase TYK2 (Homo sapiens) (UniProt P29597). Conditions: at 1 µM.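 Also: values are mean percent inhibition of TYK2 kinase.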
Non-receptor tyrosine-protein kinase TYK2 (Homo sapiens), sequence (P29597 whole entry): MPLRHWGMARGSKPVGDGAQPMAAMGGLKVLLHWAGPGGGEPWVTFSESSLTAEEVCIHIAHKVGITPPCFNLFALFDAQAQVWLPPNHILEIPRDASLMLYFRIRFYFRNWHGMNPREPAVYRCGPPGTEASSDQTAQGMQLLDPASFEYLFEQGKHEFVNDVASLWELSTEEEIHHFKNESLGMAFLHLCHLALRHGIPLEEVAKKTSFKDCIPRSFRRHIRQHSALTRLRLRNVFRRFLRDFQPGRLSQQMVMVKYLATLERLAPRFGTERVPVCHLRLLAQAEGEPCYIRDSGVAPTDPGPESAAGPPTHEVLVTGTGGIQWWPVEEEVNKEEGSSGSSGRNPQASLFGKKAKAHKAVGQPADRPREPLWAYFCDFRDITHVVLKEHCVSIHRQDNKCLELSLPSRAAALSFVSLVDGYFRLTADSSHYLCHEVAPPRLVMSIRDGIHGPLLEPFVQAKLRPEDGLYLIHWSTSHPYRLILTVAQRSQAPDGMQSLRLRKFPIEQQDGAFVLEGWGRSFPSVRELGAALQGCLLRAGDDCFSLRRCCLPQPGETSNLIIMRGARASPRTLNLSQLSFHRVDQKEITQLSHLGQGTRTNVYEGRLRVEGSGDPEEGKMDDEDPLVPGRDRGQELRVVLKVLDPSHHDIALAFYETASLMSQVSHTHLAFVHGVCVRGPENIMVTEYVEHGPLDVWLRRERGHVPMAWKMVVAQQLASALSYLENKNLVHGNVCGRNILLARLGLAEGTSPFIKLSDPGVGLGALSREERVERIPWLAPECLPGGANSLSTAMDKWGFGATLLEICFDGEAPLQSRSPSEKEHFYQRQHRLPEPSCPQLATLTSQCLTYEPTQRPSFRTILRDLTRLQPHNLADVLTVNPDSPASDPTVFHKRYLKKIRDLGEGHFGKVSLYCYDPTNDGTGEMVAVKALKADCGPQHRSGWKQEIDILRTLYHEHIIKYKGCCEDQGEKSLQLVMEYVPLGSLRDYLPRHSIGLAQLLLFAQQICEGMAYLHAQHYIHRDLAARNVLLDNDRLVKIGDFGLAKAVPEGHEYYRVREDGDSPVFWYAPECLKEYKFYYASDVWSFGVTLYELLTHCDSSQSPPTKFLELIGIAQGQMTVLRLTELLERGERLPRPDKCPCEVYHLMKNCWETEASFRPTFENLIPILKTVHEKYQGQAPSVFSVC
In assay [10] the target is T2, Tyrosine-protein kinase receptor TYRO3 (Homo sapiens) (UniProt Q06418).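 Also: reported percentages are averaged inhibition values of TYRO3 kinase activity.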
T2 sequence (whole entry): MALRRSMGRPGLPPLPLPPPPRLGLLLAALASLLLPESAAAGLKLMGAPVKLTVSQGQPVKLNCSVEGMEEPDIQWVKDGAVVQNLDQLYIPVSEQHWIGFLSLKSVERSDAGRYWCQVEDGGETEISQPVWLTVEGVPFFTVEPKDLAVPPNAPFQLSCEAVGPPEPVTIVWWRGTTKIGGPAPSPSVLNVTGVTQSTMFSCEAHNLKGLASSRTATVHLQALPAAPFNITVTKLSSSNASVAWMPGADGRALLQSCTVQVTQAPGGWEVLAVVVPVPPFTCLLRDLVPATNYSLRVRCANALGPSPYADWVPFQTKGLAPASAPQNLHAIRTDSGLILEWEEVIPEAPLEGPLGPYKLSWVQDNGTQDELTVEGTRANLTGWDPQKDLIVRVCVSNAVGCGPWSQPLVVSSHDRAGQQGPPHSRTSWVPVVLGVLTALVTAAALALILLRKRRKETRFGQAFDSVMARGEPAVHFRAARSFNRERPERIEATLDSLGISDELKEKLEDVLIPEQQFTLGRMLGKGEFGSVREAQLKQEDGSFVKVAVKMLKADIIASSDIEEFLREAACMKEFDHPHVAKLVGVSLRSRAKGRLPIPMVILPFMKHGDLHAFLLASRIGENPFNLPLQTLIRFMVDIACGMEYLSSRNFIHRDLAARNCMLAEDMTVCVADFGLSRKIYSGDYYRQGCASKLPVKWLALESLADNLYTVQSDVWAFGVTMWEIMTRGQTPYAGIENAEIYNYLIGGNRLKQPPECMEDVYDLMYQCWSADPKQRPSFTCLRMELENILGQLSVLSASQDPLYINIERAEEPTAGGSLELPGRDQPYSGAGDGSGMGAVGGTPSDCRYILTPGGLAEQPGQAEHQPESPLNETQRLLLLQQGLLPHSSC
The conditions noted are these: at 0.1 µM.

Fibroblast growth factor receptor 4 (Homo sapiens), sequence (P22455 22-802 limits assumed): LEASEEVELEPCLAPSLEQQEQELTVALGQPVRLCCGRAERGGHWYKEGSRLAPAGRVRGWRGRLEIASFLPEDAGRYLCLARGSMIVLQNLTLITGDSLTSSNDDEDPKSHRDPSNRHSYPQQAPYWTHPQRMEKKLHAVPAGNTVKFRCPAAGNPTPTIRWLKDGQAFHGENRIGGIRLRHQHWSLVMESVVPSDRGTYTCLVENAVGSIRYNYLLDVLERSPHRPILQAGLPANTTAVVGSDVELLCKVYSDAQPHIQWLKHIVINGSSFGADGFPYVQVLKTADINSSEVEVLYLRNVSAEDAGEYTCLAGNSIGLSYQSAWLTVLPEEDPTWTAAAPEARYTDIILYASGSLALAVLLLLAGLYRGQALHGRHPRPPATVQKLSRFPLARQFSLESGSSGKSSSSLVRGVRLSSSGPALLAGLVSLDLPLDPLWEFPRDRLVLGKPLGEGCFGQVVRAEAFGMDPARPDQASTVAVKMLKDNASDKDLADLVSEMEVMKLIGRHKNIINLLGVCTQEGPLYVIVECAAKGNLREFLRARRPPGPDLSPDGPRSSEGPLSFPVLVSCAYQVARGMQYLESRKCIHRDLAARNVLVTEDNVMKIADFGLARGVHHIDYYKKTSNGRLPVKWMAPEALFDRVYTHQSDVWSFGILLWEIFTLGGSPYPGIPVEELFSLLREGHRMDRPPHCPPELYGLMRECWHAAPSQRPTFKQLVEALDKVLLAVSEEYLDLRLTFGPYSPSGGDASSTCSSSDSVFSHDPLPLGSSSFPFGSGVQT
Tyrosine-protein kinase Fgr (Homo sapiens), sequence (P09769 2-529 limits assumed): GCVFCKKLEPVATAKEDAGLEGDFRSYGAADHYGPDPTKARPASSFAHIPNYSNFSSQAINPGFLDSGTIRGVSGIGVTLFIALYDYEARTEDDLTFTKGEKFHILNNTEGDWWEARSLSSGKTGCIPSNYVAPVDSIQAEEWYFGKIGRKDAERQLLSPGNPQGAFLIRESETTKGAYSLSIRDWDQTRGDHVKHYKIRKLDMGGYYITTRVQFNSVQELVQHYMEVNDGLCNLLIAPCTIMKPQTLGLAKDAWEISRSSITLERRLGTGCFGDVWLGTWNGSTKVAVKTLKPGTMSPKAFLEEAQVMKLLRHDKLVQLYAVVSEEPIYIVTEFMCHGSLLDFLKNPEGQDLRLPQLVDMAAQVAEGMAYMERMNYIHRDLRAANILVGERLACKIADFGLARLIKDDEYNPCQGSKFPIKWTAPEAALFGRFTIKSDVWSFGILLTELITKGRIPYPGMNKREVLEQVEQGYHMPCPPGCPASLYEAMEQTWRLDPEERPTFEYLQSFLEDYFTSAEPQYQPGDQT

By inhibition is commonly meant the drop in the measured response relative to a control, in per cent. For `NC(=O)c1cc(-c2ccc(F)cc2)cc(-c2ccncc2)c1N`, the inhibition in assay [1] was -0.36%; in assay [2], 5.32%; in assay [3], 3.24%; in assay [4], 0.41%; in [5] it was 0.85%; in assay [6] it was 3.14%. Further, the inhibition is 2.01% in assay [7], -6.54% in [8], -2.58% in assay [9] and 4.68% in assay [10].
In the case of `NCc1ccc(-n2c(-c3nonc3N)nc3cnccc32)cc1`, the inhibition in [1] was 0.49%; in [2] it was 1.73%; in assay [3], 3.12%; in [4] it was 1.08%; in [5], 1.4%; in assay [6], 1.23%. In addition, the inhibition was 3.45% in assay [7], -4.05% in assay [8], -2.73% in [9] and 1.87% in assay [10].
With `COc1cccc(/C=N/Nc2ncnc3c2cnn3-c2cccc(OC)c2)c1`, the inhibition was 0.32% in [1]; 1.37% in assay [2]; 8.08% in [3]; 3.79% in [4]; 0.71% in [5]; 0.18% in assay [6]. The inhibition in assay [7] is 4.83%; in assay [8] it was -0.05%; in assay [9], -1.11%; in [10] it was 3.49%.
Take `COc1ccc(C2=C(N3CCc4ccccc43)C(=O)NC2=O)cc1`: the inhibition in [1] was determined as 1.06%; in [2], 5.11%; in assay [3] it was 3.99%; in assay [4], 1.27%; in [5], 2.89%; in [6], 3.27%. Also, the inhibition was 2.59% in assay [7], 5.76% in assay [8], -5.5% in assay [9] and 4.63% in [10].
Consider `Cc1ccc(C(=O)NC(C)C)cc1-c1ccc(C(=O)NCC2CC2)cc1`, for which the inhibition in [1] is 0.47%; in [2] it was -1.7%; in [3], -1.1%; in assay [4], 0.43%; in assay [5], -1.81%; in assay [6], -4.25%. Moreover, the inhibition in assay [7] is -1.66%; in assay [8], -1.15%; in assay [9], 2.94%; in [10] it was -2.22%.
Take `COc1cc(N2CCN(C(C)C)CC2)ccc1Nc1nc(Nc2ccc(F)cc2C(=O)NC[C@@H](O)CO)c2cc[nH]c2n1`: the inhibition in assay [1] is -2.11%; in assay [2], 4.37%; in assay [3], 1.14%; in [4], 1.41%; in assay [5] it was 1.28%; in assay [6], 1.53%. Further, the inhibition was 2.54% in [7], 0.41% in assay [8], -2.95% in [9] and 2.87% in assay [10].
`O=C(Nc1n[nH]c2nc(-c3ccco3)ccc12)C1CC1`: the inhibition worked out at 2.6% in assay [1]; 0.22% in assay [2]; 4.92% in [3]; 1.05% in assay [4]; 7.88% in assay [5]; 0.89% in assay [6]. In addition, the inhibition in assay [7] is 9.22%; in assay [8] it was -0.89%; in assay [9], -1.09%; in [10] it was 2.23%.
Consider `Fc1ccc(-c2ncn(C3CCNCC3)c2-c2ccnc(Oc3ccc(F)c(F)c3)n2)cc1`, for which the inhibition in assay [1] was -4.24%; in [2], 2.76%; in [3], 3.69%; in assay [4], 0.45%; in assay [5], 4.56%; in assay [6], -1.09%. In addition, the inhibition in assay [7] is 4.18%; in [8], -2.41%; in assay [9], -5.44%; in assay [10], 1.82%.
With `COc1ccc2cc(-c3c(-c4ccncc4)nc(-c4ccc(S(C)(=O)=O)cc4C)n3C)ccc2c1`, the inhibition worked out at 2.96% in assay [1]; 3.77% in assay [2]; 4.62% in assay [3]; 0.91% in [4]; 2.09% in [5]; 1.65% in assay [6]. For the same molecule, the inhibition in [7] was 1%; in [8], -1.54%; in [9], -1.13%; in assay [10] it was 2.19%.
As for `CCc1nccc2c1nc(-c1nonc1N)n2CC`, the inhibition in [1] was 1.32%; in assay [2] it was -0.77%; in assay [3], 3.85%; in assay [4], -0.82%; in [5] it was 1.6%; in assay [6] it was -0.04%. Moreover, the inhibition in assay [7] is 0.33%; in assay [8] it was -2.37%; in assay [9], -2.82%; in assay [10], -0.74%.
